Data: article PMC7819943, “Rice protein-binding microarrays: a tool to detect cis-acting elements near promoter regions in rice”
In all, about 68,000 sequences were measured (“fluorescence intensity (a.u.)”: median about 9,100, highest 2% from about 16,000 on). This excerpt belongs to a sample that is enriched for the highest values.

The sequences below were run against OsWRKY34 (Oryza sativa, UniProt Q0JBA9 1-250) (assay: protein-binding microarray (RPBM); PBS, 2% BSA, 51.3 ng/ul salmon testes DNA, 50 uM zinc acetate, 200 nM TF, 25 C, 1 h; high values mean tight binding). Conditions: protein: recombinant; tags: N-terminal polyhistidine and DsRed monomer fusion (pET32a); label: CyDye5-dUTP incorporated in the synthesized complementary strand; 3' TTTTT single-stranded linker to array surface; dsDNA, one strand shown.
Sequence of OsWRKY34 (Q0JBA9 entry or part of it): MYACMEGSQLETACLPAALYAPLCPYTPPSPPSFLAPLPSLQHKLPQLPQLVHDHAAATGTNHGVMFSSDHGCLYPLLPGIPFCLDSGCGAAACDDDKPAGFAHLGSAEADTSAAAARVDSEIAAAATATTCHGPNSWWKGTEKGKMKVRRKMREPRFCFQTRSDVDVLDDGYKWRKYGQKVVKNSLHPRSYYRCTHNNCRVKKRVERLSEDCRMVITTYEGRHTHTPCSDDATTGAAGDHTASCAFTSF
Summary of the method: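 A custom Agilent array was converted to double-stranded form by primer extension with Cy5-dUTP and blocked with 2% BSA. Protein at 200 nM in PBS with 2% BSA, salmon testes DNA and 50 µM zinc acetate was applied for 1 h at 25 °C, followed by washing. The proteins were polyhistidine–DsRed N-terminal fusions of transcription factors, expressed in E. coli BL21-CodonPlus and Ni–NTA-purified. The binding signal is per-feature fluorescence intensity (arbitrary units) from an Axon 4000B scanner.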
For “CTTTCCGTCGCGTCTCGTCTTCTCATGGTTGCAACTCTCCCGGAGTCACCTAGTGCAG”, the binding signal was 18100 fluorescence intensity (a.u.).
For “CACTTCTTTTCTCTATGGCGGCATCTGAATCTATGTGGATCGGAGTCACCTAGTGCAG”, the binding signal was 9450 fluorescence intensity (a.u.).
In the case of “AATAGATCACCACATTCAATGCAGTTCTTCCGATTAAATTCGGAGTCACCTAGTGCAG”, the binding signal is reported as 9730 fluorescence intensity (a.u.).
“CTTCCCACGCCAACGCCTCCGCTCCCGCTCGTACCACGCGCGGAGTCACCTAGTGCAG” was tested, and the binding signal was 8090 fluorescence intensity (a.u.).
In the case of “TATGGACTGTTTTGTTTTGTTCCCCTAGCTAGAATTATTCCGGAGTCACCTAGTGCAG”, the binding signal is reported as 9880 fluorescence intensity (a.u.).
For “GGGTTGATGTGTGGTGAAGGGTAGGTAATTTGTAGGAGTACGGAGTCACCTAGTGCAG”, the binding signal was 10800 fluorescence intensity (a.u.).
In the case of “TTAGCAAAAACATATCCTTTCTTGCCACACTACTAAGCCACGGAGTCACCTAGTGCAG”, the binding signal is reported as 8160 fluorescence intensity (a.u.).
In the case of “GCAAGTACTTGGTGGTATATGTTGTTTGGAATAAAAAGGTCGGAGTCACCTAGTGCAG”, the binding signal is reported as 8320 fluorescence intensity (a.u.).
In the case of “TTATCAATATCTCTCTCTCGGCGCGTATAGCCGTCGCGCGCGGAGTCACCTAGTGCAG”, the binding signal is reported as 8690 fluorescence intensity (a.u.).
“GGGGTAATTTCTCTGTGTTTTGAGTTGAGGGAGATAATTCCGGAGTCACCTAGTGCAG” was tested, and the binding signal was 16900 fluorescence intensity (a.u.).
“ATCTGTCAGTGCCACATCACCACCACACAACCGCAAAGAACGGAGTCACCTAGTGCAG” was tested, and the binding signal was 9250 fluorescence intensity (a.u.).
In the case of “ATATGTCAAGTTTGGTGGATATAGTTGTTTGGCCTTTTACCGGAGTCACCTAGTGCAG”, the binding signal is reported as 11700 fluorescence intensity (a.u.).
For “GAGGTGGTGGAGCGAGGTGGAAGAGGGCGCGGGTGGCGGGCGGAGTCACCTAGTGCAG”, the binding signal was 9480 fluorescence intensity (a.u.).
In the case of “GAGCTTGGGGTTGTGTATGGTGGTGGTGGTGTGGTAGCTACGGAGTCACCTAGTGCAG”, the binding signal is reported as 33200 fluorescence intensity (a.u.).
With “AAGGACCCAGCTGTTCGCCACGTGTGCGTGTTGACTTCCACGGAGTCACCTAGTGCAG” the binding signal was 9780 fluorescence intensity (a.u.).
“GGTTTTGCAGGGCGAGGAGGGAGGGGAGGAGGGAAGGATGCGGAGTCACCTAGTGCAG” was tested, and the binding signal was 15900 fluorescence intensity (a.u.).
“GATTGGGTTGTTTGCGGGGCTAAGTTCCTAATTTTAATGACGGAGTCACCTAGTGCAG” was tested, and the binding signal was 11500 fluorescence intensity (a.u.).
In the case of “AGCGTTGACCATACTTAAATCACAGTTTTCTTTTCTTTTTCGGAGTCACCTAGTGCAG”, the binding signal is reported as 21800 fluorescence intensity (a.u.).
For “AGTATAACTTTTTTTTTGTCACTCTGTTATCTCACATCTGCGGAGTCACCTAGTGCAG”, the binding signal was 8760 fluorescence intensity (a.u.).
For “CCTAGACCCCTTCTCACGCCGCCAGCCCGTCACACCGAGTCGGAGTCACCTAGTGCAG”, the binding signal was 8790 fluorescence intensity (a.u.).
With “CCTCACCGATGGATTTTTTAGCCCGATCCTACCCCTCCTACGGAGTCACCTAGTGCAG” the binding signal was 10500 fluorescence intensity (a.u.).
“CAACGGCGGTGGCGGCGGCGGCGGCGGCGGGGCGGCGTCGCGGAGTCACCTAGTGCAG” was tested, and the binding signal was 8370 fluorescence intensity (a.u.).
With “GCATCGTGGGGTGTGGGTGGCGGTTTTGGAGGGGAGAGGTCGGAGTCACCTAGTGCAG” the binding signal was 23200 fluorescence intensity (a.u.).
For “CTCTCGGTCGTCGGCCTCGTCCTCCGGGCCGGCATTCATCCGGAGTCACCTAGTGCAG”, the binding signal was 8560 fluorescence intensity (a.u.).
For “ATTTTACCAGTCTTGGAGATTTTAATCTTGTATAGTTTTCCGGAGTCACCTAGTGCAG”, the binding signal was 9110 fluorescence intensity (a.u.).
For “TTCTGGATCTTGACTCTTGACCAGTTCATCCACACGTGTGCGGAGTCACCTAGTGCAG”, the binding signal was 8540 fluorescence intensity (a.u.).
For “GATTTTTAGTGAATATAATGAAATTTCACAGGGGAGGGGCCGGAGTCACCTAGTGCAG”, the binding signal was 13400 fluorescence intensity (a.u.).
For “GGATTTTTGACGGGGTTTTGCAACGGACTTGACTTGTTTACGGAGTCACCTAGTGCAG”, the binding signal was 8320 fluorescence intensity (a.u.).
In the case of “GGTGCGTGGGTGGTGGTCTTTTTCTTTTTCCTAGTTACGACGGAGTCACCTAGTGCAG”, the binding signal is reported as 29400 fluorescence intensity (a.u.).
With “ATATGTTGTTTGACTTTTTTCATAGTCAGAAGTCTATTGGCGGAGTCACCTAGTGCAG” the binding signal was 19000 fluorescence intensity (a.u.).
